# KDM4E inh: qHTS Assay for Inhibitors of Human Jumonji Domain Containing 2E (JMJD2E) | Lysine-specific demethylase 4E (Homo sapiens), B2RXH2 | JMJD2E catalytic domain, FDH-coupled NADH fluorescence (FDH is formaldehyde dehydrogenase) | Potency, µM (top dose mostly 57.1 µM), usual class: inhibitors | 230,000 compounds, 1.6% hits; active = well fitted inhibition curve with a large enough effect, not every such curve was filed as active; inconclusive = small, poorly fitted or top-dose-only effect, or another doubt; inactive = no such curve, though single readings can be large or run the other way; also: nearly all actives have a fitted effect of over 50% in size
# BLM helicase inh: qHTS Assay for Inhibitors of Bloom's syndrome helicase (BLM) | RecQ-like DNA helicase BLM (Homo sapiens), P54132 | recombinant BLM DNA unwinding, fluorescence dequenching | Potency, µM (doses to about 56.1 µM), most hits filed as inhibitors | 350,000 compounds, 0.2% hits; also: nearly all actives have a fitted effect of over 35% in size
# PKM2 activator: qHTS Assay for Activators of Human Muscle isoform 2 Pyruvate Kinase; purified PKM2, Kinase-Glo ATP luminescence, activation; response scale: 0% is enzyme alone, no compound; Potency, µM (doses to about 57.5 µM), most hits filed as activators; 260,000 compounds, 0.34% hits; also: nearly all actives have a fitted effect of over 55% in size
#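 Purified hPK-M2 (>95%) run at intermediate activity with 0.1 mM ADP and 0.5 mM PEP in 50 mM imidazole pH 7.2, KCl, MgCl2; 1 h room temperature. ATP formed read by Kinase-Glo luminescence; normalized to uninhibited and no-enzyme controls.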
# RECQ1 inh-1: qHTS Assay for Inhibitors of RecQ-Like Dna Helicase 1 (RECQ1) | ATP-dependent DNA helicase Q1 (Homo sapiens), P46063 | RECQ1 DNA unwinding, red fluorescence kinetic read | Potency, µM (series often up to 57.3 µM), most hits filed as inhibitors | 240,000 compounds, 0.54% hits; also: nearly all actives have a fitted effect of over 30% in size
#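 50 nM RECQ1T1 preincubated 15 min with compound in Tris pH 8.0 buffer with MgCl2, DTT, Tween-20 and 2.5 ug/ml poly(dI-dC); started with 200 nM TAMRA/BHQ-2 forked duplex and 2 mM ATP. Unwinding read as fluorescence (525/598 nm), two reads 2 h apart.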
# APEX1 inh: qHTS Assay for Inhibitors of the Human Apurinic/apyrimidinic Endonuclease 1 (APE1); recombinant APE1, TAMRA/BHQ-2 abasic DNA cleavage fluorescence; Potency, µM (doses to about 65.8 µM), usual class: inhibitors; DNA repair nuclease/redox regulator APEX1 (Homo sapiens), P27695; 350,000 compounds, 0.35% hits; also: nearly all actives have a fitted effect of over 55% in size
# Target sequence (P27695 whole entry, looked up): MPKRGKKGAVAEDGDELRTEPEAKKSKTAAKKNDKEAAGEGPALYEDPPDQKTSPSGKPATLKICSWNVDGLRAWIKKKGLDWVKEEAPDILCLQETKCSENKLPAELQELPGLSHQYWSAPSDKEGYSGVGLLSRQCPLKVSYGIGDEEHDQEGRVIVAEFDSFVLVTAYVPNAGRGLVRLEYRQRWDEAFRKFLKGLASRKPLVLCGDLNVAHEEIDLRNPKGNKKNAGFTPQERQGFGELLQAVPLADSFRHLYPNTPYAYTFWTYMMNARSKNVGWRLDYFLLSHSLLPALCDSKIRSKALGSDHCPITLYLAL
#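 Compound pre-exposure to 0.75 nM APE1, 15 min at ambient temperature. Reaction initiated with 50 nM TAMRA/BHQ-2 THF substrate, read immediately in kinetic mode, 525 nm excitation, 598 nm emission.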
# RECQ1 inh conf: Confirmation qHTS Assay for Inhibitors of RecQ-Like Dna Helicase 1 (RECQ1) | shares compounds with RECQ1 inh-1 | RECQ1 helicase DNA unwinding, fluorescence | Potency, µM (doses to about 229 µM), most hits filed as inhibitors | 610 compounds, 28% hits | AID 2708, 2010; also: nearly all actives have a fitted effect of over 45% in size
# ADP FP counter: Counterscreen for RECQ1 Inhibitors: ADP Fluorescence Polarization Displacement Assay; ADP fluorescence polarization displacement counterscreen; shares compounds with RECQ1 inh-1; Potency, µM (titrated, usually from 228 µM), usual class: inhibitors; AID 2711, 2010; 530 compounds, 27% hits; also: nearly all actives have a fitted effect of over 45% in size
# RECQ1 inh-2: Confirmation qHTS Assay for Inhibitors of RecQ-Like Dna Helicase 1 (RECQ1) - Round 2 Cherry Picks; recombinant RECQ1 DNA unwinding, red fluorescence; AID 504841, 2011; shares compounds with RECQ1 inh-1; Potency, µM (top dose mostly 119 µM), actives largely listed as inhibitors; 1,100 compounds, 15% hits; also: nearly all actives have a fitted effect of over 50% in size
# Numbers stand for hits; 0 = inactive; ? = inconclusive; - = no result shown; [ ] = dose if it differs, or a comment. Shown is part of a subset that was picked to be rich in hits. Unless noted, calls follow the shape of the dose curve; as a rule, active = well fitted curve in the direction sought with a large enough effect; inconclusive = small, poorly fitted or top-dose-only effect, or another doubt; inactive = no such curve, though single readings can be large; an effect the other way counts as inactive or inconclusive.
SMILES,KDM4E inh,BLM helicase inh,PKM2 activator,RECQ1 inh-1,APEX1 inh,RECQ1 inh-2,others
CC1=NN(c2ccccc2)C(=O)C1N=Nc1ccccc1 (stereo not drawn),0,0,0,0,0,-,
O=[N+]([O-])c1ccc(-c2c(O)c3ccccc3c3nc4ccccc4nc23)cc1,0,0,0,25µM,0,-,RECQ1 inh conf=0;ADP FP counter=?
COc1ccc(-c2nc3c(c4c2C[C@H](c2ccccc2)OC4)CN(S(=O)(=O)c2ccc(NC(C)=O)cc2)CC3)c(C)c1,0[11.4 µM],0[12.4 µM],0[11.5 µM],0[11.5 µM],0[12.4 µM],-,
CCN(CC)CCCC(C)Nc1cc(/C=C/c2ccccc2Cl)nc2cc(Cl)ccc12 (stereo not drawn),-,0,-,-,-,-,
O=C(NCCCO)c1ccc2nc(-c3ccco3)c(-c3ccco3)nc2c1,13µM,0,0,?,?,0,
Nc1cccc2c(=O)[nH]ccc12,-,0,-,20µM,0,-,RECQ1 inh conf=?;ADP FP counter=50µM
O=C(/C=C/c1ccccc1)NCCc1ccccc1,0,0,0,17.8µM,7.94µM,?,RECQ1 inh conf=0;ADP FP counter=?
O=C1NN(c2ccccc2)C(=O)/C1=C/c1ccc(-c2ccc(C(=O)O)cc2)o1,-,0,0,-,0,-,
Cc1ccccc1NC(=O)c1ccc(S(=O)(=O)N2CCCC2)cc1,-,0,0,-,0,-,
Cc1ccc(C(=O)c2c(C)oc3c2C(=O)C(=O)c2ccccc2-3)cc1,0,0,0,?,0,56µM,
C/C(CCC(=O)OC[C@@H]1O[C@H](C#Cc2ccccc2)C=C[C@@H]1Oc1ccc(C)cc1)=N/O[C@@H](C)c1cn([C@H]2COC[C@H]2O)nn1,-,0[12.4 µM],-,0[11.5 µM],?,-,
S=C(NCCSCc1c(Cl)cccc1Cl)Nc1ccccc1,0,0,0,13µM,0,-,RECQ1 inh conf=0;ADP FP counter=0
O=Nc1ccc(Nc2ccccc2)cc1,-,-,-,0,0,-,
COCC(=O)N1CCc2nc(-c3ccc(OC)cc3C)c3c(c2C1)CO[C@@H](c1ccccc1)C3,0[11.4 µM],0[12.4 µM],0[11.5 µM],0[11.5 µM],0[12.4 µM],-,
CCN(CC)C(=O)CC(c1ccc(OC)cc1)c1c(OC)cc(OC)c2c(-c3ccccc3)cc(=O)oc12 (stereo not drawn),-,0,-,20µM,?,?,
COc1ccc(C(OCCN2CCC[C@H](C(=O)O)C2)(c2ccc(OC)cc2)c2ccc(OC)cc2)cc1,-,0,-,0,0,-,
CCCCCCCC1=Cc2ccccc2C(C(C(C)=O)C(=O)OC)N1C(=O)OC (stereo not drawn),0[11.4 µM],0[12.4 µM],0[11.5 µM],0[11.5 µM],0[12.4 µM],-,
COc1ccc(Nc2ccc(OC)cc2)cc1,?,0,0,5.6µM,0,0,RECQ1 inh conf=?;ADP FP counter=20µM
C=CC1=C2C=C(C3CC3)N(CCCOC(C)C)C=C2C(=O)C(C)(OC(=O)c2ccco2)C1=O (stereo not drawn),0[11.4 µM],0[12.4 µM],0[11.5 µM],0[11.5 µM],0[12.4 µM],-,
O=C(c1ccc(Nc2nccc(-c3cc4ccccc4s3)n2)cc1)N1CCC(N2CCCC2)CC1,-,?,-,?,0,25.1µM,
C=C1C=C(C(F)F)n2ncc(C(=O)NCCc3ccc(OC)c(OC)c3)c2N1,-,-,-,-,0,-,
O=C(c1ccccc1)c1c2c(cc3sc4ccccc4[n+]13)-c1cccc3cccc-2c13,16µM,0,0,14µM,?,32µM,
COc1ccc2c(c1)O/C(=C\c1ccco1)C2=O,?,0,0,?,?,0,
C=CCN1c2ccccc2[C@]23C[C@@H](C(=O)OC)N(S(=O)(=O)c4ccc5c(c4)OCCN5C)C2=NC(C(=O)OC)=C(C(=O)OC)[C@H]13,0[11.4 µM],0[12.4 µM],0[11.5 µM],0[11.5 µM],0[12.4 µM],-,

# High-throughput results as filed in PubChem BioAssay.
